# Test results published in PubChem BioAssay (NCATS).
# Values joined by “and” are separate entries in the source; they are usually repeats but may differ in a detail not shown here. Identical values can stand only once. Records with an inconclusive call do not appear. Active and inactive are the calls of the source. The call rests on the fitted dose curve; in most records, active means well fitted curve in the direction sought with a large enough effect; inconclusive means small, poorly fitted or top-dose-only effect, or another doubt; inactive means no such curve, though single readings can be large; an effect the other way counts as inactive or inconclusive.
# How the values were obtained:
# [1] = target: Cytochrome P450 3A4 (Homo sapiens) (UniProt P08684); assay: qHTS Assay for Inhibitors and Substrates of Cytochrome P450 3A4 (AID 884); further: potency means the concentration at half of the fitted maximal effect; nearly all actives have a fitted effect of over 50% in size
# In short: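 Luminescent readout of luciferin produced by CYP3A4 (20 nM) dealkylation of Luciferin-PPXE, 25 uM (its KM). NADPH-driven reaction ran 60 min at RT after 10 min compound preincubation; data scaled to 57 uM ketoconazole as 100% inhibition.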
# [2] = target: Cytochrome P450 3A4 (Homo sapiens) (UniProt P08684); assay: qHTS Assay for Activators of Cytochrome P450 3A4 (AID 885); further: nearly all actives have a fitted effect of over 65% in size
# In short: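 Human CYP3A4 dealkylates Luciferin-PPXE to luciferin, which luciferase detection converts to light. Substrate was at its KM (25uM), buffer 200mM KPO4, reaction 60 min at RT.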
# [3] = target: Cytochrome P450 2D6 (Homo sapiens) (UniProt P10635); assay: qHTS Assay for Inhibitors and Substrates of Cytochrome P450 2D6 (AID 891); further: nearly all actives have a fitted effect of over 60% in size; further: potency means the concentration at half of the fitted maximal effect
# In short: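 Luminescent read-out of luciferin formed by 5 nM human CYP2D6 demethylating 30 uM Luciferin-ME EGE (Km level) over 60 min at room temperature after NADPH regeneration addition. Data normalized to full inhibition by 1.43 uM quinidine.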
# [4] = target: Cytochrome P450 2C19 (Homo sapiens) (UniProt P33261); assay: qHTS Assay for Inhibitors and Substrates of Cytochrome P450 2C19 (AID 899); further: nearly all actives have a fitted effect of over 60% in size; further: potency means the concentration at half of the fitted maximal effect
# In short: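 In 50mM KPO4, the reaction held 5nM enzyme and KM-level (10uM) Luciferin-H EGE; it ran 60 min at 37C after NADPH regeneration and a 10 min compound preincubation. Luminescence values were scaled to 57uM ketoconazole as complete inhibition.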
# Cytochrome P450 2C19 (Homo sapiens), sequence (P33261 whole entry, looked up): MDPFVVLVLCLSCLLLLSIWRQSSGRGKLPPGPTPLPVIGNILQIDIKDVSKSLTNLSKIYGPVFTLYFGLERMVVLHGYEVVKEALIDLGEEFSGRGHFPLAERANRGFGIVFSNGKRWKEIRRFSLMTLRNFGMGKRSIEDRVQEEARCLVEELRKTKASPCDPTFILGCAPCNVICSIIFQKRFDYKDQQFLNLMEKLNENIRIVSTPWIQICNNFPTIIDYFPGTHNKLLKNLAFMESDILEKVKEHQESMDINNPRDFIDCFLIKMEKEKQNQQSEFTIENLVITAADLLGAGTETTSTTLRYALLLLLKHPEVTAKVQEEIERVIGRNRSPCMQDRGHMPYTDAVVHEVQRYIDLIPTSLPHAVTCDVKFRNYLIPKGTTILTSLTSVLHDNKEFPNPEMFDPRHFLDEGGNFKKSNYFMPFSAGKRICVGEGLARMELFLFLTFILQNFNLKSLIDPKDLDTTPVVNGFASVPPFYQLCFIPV
# Cytochrome P450 3A4 (Homo sapiens), sequence (P08684 whole entry, looked up): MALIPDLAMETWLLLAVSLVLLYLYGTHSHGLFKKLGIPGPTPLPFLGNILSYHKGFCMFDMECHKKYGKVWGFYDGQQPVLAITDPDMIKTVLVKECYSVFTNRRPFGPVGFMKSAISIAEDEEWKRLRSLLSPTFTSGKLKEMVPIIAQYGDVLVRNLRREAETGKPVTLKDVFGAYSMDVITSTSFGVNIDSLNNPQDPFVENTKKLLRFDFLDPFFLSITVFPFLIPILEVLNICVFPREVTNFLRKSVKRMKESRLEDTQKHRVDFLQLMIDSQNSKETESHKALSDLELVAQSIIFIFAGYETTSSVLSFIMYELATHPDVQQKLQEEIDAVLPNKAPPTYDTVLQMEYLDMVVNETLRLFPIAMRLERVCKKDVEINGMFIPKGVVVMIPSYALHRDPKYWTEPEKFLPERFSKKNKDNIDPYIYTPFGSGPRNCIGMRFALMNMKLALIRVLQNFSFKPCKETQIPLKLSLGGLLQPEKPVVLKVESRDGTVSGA
# Cytochrome P450 2D6 (Homo sapiens), sequence (P10635 whole entry, looked up): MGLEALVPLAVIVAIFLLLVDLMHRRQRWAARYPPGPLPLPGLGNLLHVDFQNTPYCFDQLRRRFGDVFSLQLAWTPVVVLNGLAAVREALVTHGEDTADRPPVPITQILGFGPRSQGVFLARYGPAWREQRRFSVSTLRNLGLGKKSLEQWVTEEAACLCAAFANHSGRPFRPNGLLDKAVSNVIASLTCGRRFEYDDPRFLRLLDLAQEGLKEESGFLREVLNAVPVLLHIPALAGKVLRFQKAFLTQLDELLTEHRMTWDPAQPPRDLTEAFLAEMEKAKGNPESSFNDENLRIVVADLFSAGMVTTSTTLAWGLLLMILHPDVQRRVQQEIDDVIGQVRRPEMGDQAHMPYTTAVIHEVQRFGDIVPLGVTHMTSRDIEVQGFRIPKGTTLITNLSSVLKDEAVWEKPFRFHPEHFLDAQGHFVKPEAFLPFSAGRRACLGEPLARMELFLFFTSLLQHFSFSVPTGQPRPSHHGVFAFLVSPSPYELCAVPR
Compound,Potency [1],"activity change, positive = activation [2]",Potency [3],Potency [2],Potency [4]
Cc1ccc(/C=C/C2=CC3(C)CC2(C)C(c2ccc(C)cc2)CC3=O)cc1 (centres undefined),3.98 µM (active),-95.3% [at 11.4 µM] (inactive),inactive,,
CC(=O)OC[C@@H]1O[C@@H](O/N=C2/C[C@@H](O)[C@@H](O)[C@@H]3[C@@H]4C(=O)N(Cc5ccc6c(c5)OCO6)C(=O)[C@H]4CC[C@H]23)[C@H](OC(C)=O)[C@H](OC(C)=O)[C@@H]1OC(C)=O,5.01 µM (active),-74.2% [at 11.4 µM] (inactive),3.16 µM (active),,
Clc1ccc(C2[C@H]3CN(CC4CCCCC4)[C@H](c4ccccc4)C34CC2(c2cccnc2)C4)cn1 (some centres undefined),3.98 µM (active),,,inactive,
OCC1OC(c2ccc3c(c2)OCO3)C=CC1Oc1cc(Cl)cc(Cl)c1 (centres undefined),0.316 µM (active),-90.6% [at 11.4 µM] (inactive),3.16 µM (active),,0.0794 µM (active)
CCCCC#CC1C=CC(Oc2cc(OC)c(OC)c(OC)c2)C(COC(=O)OCC)O1 (centres undefined),2.51 µM (active),-83.6% [at 11.4 µM] (inactive),inactive,,
COC(=O)C/C=C\[C@@H](C)[C@@H](/C=N\OC[C@@H](O)COCc1ccco1)NS(=O)(=O)c1ccc(C)cc1,3.16 µM (active),-107% [at 11.4 µM] (inactive),inactive,,
CCCCC#CC1C=CC(Oc2ccc(C(=O)OC)cc2)C(COC(=O)OCC)O1 (centres undefined),3.98 µM (active),-80.8% [at 11.4 µM] (inactive),inactive,,inactive
CCOC(=O)OCC1OC(C#Cc2ccccc2)C=CC1OC(=O)OCC (centres undefined),3.98 µM (active),-79.4% [at 11.4 µM] (inactive),inactive,,2.51 µM (active)
CO[C@H]1COC(=O)C/C=C\[C@H](C)[C@@H](NS(=O)(=O)c2ccc(C)cc2)COC(=O)C/C=C\[C@@H]1C,3.16 µM (active),-67.8% [at 11.4 µM] (inactive) and -95.2% [at 11.4 µM] (inactive),inactive,,
N#Cc1ccc(C23CC4(C2)[C@H](CN(Cc2cccnc2)[C@@H]4c2ccccc2)C3c2ccccc2)cc1 (some centres undefined),3.98 µM (active),,,inactive,
C/C=C/OC(=O)NC(c1ccccc1)[C@@]1(C(=O)OCC)CCCC1=O (some centres undefined),0.0158 µM (active),-71.4% [at 11.4 µM] (inactive),inactive,,0.0251 µM (active)
COc1ccc(O[C@H]2C=C[C@@H](c3ccccc3)O[C@@H]2CO/N=C(\C)CCN2CCCc3nc(C)c(C)cc32)cc1,3.16 µM (active),-63.6% [at 11.4 µM] (inactive),3.16 µM (active),,0.398 µM (active)
COc1cccc([C@@H]2Oc3ccc(OC)cc3/C(=N/O[C@@H](C)CN3CCCc4nc(C)c(C)cc43)[C@@H]2O)c1,3.16 µM (active),-92.2% [at 11.4 µM] (inactive),3.98 µM (active),,
COC(=O)[C@@H]1CC[C@H](C)[C@@H](c2ccc(C)cc2)N1C(=O)c1ccc(/C=N\OC[C@@H](C)[C@H](OCc2ccccc2)C(C)C)cc1,3.98 µM (active),-66.5% [at 11.4 µM] (inactive),3.98 µM (active),,
C=CCOC(=O)C(C(C)=O)C(NC(=O)OC)c1ccc(Cl)cc1 (centres undefined),1.26 µM (active),-107% [at 11.4 µM] (inactive),inactive,,0.251 µM (active)
C=C(C)C(O)/C=C/c1ccc(OC)cc1 (centres undefined),5.01 µM (active),-85.8% [at 11.4 µM] (inactive),inactive,,
O=C(/C=C\c1ccc2c(c1)OCO2)c1ccc(F)cc1,3.16 µM (active),-89.5% [at 11.4 µM] (inactive),2 µM (active),,
C/C(CCC(=O)OC[C@@H]1O[C@H](C#Cc2ccccc2)C=C[C@@H]1Oc1ccc(C)cc1)=N/O[C@@H](C)CN1CCCc2nc(C)c(C)cc21,3.98 µM (active),-95.5% [at 11.4 µM] (inactive),3.16 µM (active),,
COc1ccc(O[C@H]2C=C[C@@H](c3ccccc3)O[C@H]2COC(=O)CC/C(C)=N/O[C@@H]2O[C@H](COC(C)=O)[C@H](OC(C)=O)[C@H](OC(C)=O)[C@H]2OC(C)=O)cc1,5.01 µM (active),-91.6% [at 11.4 µM] (inactive),3.16 µM (active),,1.58 µM (active)
CC(C)CCN1CCc2nc(COc3ccccc3)c3c(c2C1)COC(C)C3 (centres undefined),3.16 µM (active),-76.7% [at 11.4 µM] (inactive),inactive,,inactive
COc1ccc(/C=C/C2=CC3(C)CC2(C)C(c2ccc(OC)cc2)CC3=O)cc1 (centres undefined),5.01 µM (active),-60.7% [at 11.4 µM] (inactive),inactive,,
